# PubChem BioAssay AID1259343 (VanderVen Lab, College of Veterinary Medicine, Cornell …, 2017)
# Screen size: about 6,200 compounds; about 2,900 (47%) were called active. The set was probably picked from earlier hits. This is one part of the list. Unmarked numbers belong to inactive results. Cut-off read from the data, not from the text of the source: active = inhibition above about 50%; inactive = the rest.
# Experiment: Mycobacterium tuberculosis growth inhibition, primary screen (AID 1259343)
# Details: inhibition: at 10 µM, active compounds read high; outcome: 10 uM
row,Structure (SMILES),inhibition
1,CCc1ccc(N2C(=O)/C(=C/c3cc(C)n(-c4ccc(C(=O)O)cc4)c3C)C(=O)NC2=S)cc1,34.2%
2,CC1CC(N2CCN(c3nccs3)CC2)C(=O)O1 (stereo not drawn),2.21%
3,O=C(Nc1nnc(-c2ccc3c(c2)CCCC3)o1)c1ccc([N+](=O)[O-])s1,101% (active)
4,NC(CCc1ccccc1)c1csc(Nc2nncc3ccccc23)n1 (stereo not drawn),81% (active)
5,CC(=O)c1cc(CN2CCC(C(=O)Nc3ccc(Oc4ccccc4)nc3)CC2)cs1,63.2% (active)
6,CCCc1nnc(SCc2ccc(OCCC(C)C)cc2)n1N,37.1%
7,Cc1cc(CN2CCN(c3c(Br)cnc4nc(-c5ccc(N6CCN(C)CC6)cc5)[nH]c34)CC2)no1,23.4%
8,CCC(C)NC(=O)Cc1csc(SCc2ccc(C)cc2)n1 (stereo not drawn),-14.8%
9,CCN(C(=S)NC(=O)C1CC1)C1CCCCC1,20.5%
10,Fc1cccc(-c2nnn(CCc3ccccn3)n2)c1,65.1% (active)
11,O=C(CSCc1ccncc1)Nc1ccc(-c2cncnc2)cc1,89.9% (active)
12,CCC(C)Nc1nc(-c2ccc(Cl)cc2)cs1 (stereo not drawn),-10.8%
13,Nc1nc(-c2ccc3c(c2)OCO3)cs1,-28.1%
14,O=c1c2c3c(sc2ncn1Cc1cccc2ccccc12)CCCC3,21.4%
15,Cc1cccc(-c2ccc(NC(=O)C3CCN(C(=O)CC4CCCC4)CC3)cc2)c1,89.3% (active)
16,O=C1CCCC2=C1C(c1cccs1)n1ncnc1N2 (stereo not drawn),-18.9%
17,CC1C/C(=C\c2cccnc2)C(=O)/C(=C/c2cccnc2)C1 (stereo not drawn),63% (active)

row,Structure (SMILES),inhibition
1,CC(C)c1ccc(C(=O)Nc2nnc(C(C)C)s2)cc1,90% (active)
2,Cc1cc(C(=O)Nc2ccn(-c3ccccc3)n2)c(C)o1,59.6% (active)
3,COc1ccc(CCN(Cc2ccc(C)o2)C(=O)CN(C(=O)c2ccccc2Cl)C2CC2)cc1OC,-5.97%
4,O=C(Nc1ccc(-c2ccco2)cc1)C1CCCN(C(=O)CCN2CCCO2)C1 (stereo not drawn),82.8% (active)
5,OC(c1cc(F)cc(Cl)c1)c1ncc(-c2ccc3ccccc3c2)[nH]1 (stereo not drawn),73.4% (active)
6,Cc1ncc(CNC(=O)N2CCC(C(C)C)CC2)s1,-9.36%
7,NC(Cc1ccccc1)c1csc(Nc2ccc(C(F)(F)F)cn2)n1 (stereo not drawn),86.1% (active)
8,COc1ccc2c(Cl)c(C(=O)O)sc2c1Cl,19.7%
9,COCCCn1c(-c2ccccc2)nc2oc3cc(OC)ccc3c(=O)c2c1=O,-18.5%
10,CC1CCN(C(=O)CCc2nc(-c3ccc(F)cc3)no2)CC1,87.9% (active)
11,O=C(O)c1cnc(-c2ccc(C(F)(F)F)cc2)s1,60.4% (active)
12,Cc1cccc(Nc2cc(N3CCN(CCCOc4ccccc4)CC3)ncn2)c1,50.3% (active)
13,CC(C)(C#N)C(=O)Nc1cc(-c2ccccc2F)no1,88.7% (active)
14,Cc1cc(C(C)(C)C)cc(C)c1CCNS(=O)(=O)N(C)C,27.1%
15,O=C(O)c1sc2cc(Cl)ccc2c1Cl,87.1% (active)
16,CC(NC(=O)c1ccc(-c2ccccc2F)s1)C(=O)N1CCCCC1 (stereo not drawn),18.5%
